Key:
[1] = molecular target: Serine/threonine-protein kinase PAK 6 (Homo sapiens) (UniProt Q9NQU5); details: at 1 µM;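 note: values are mean percent inhibition of PAK6 kinase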
[2] = system: Tyrosine-protein kinase ABL1 (Homo sapiens), P00519 [E255K]; details: at 0.1 µM
[3] = system: Tyrosine-protein kinase ABL1 (Homo sapiens), P00519 [E255K]; details: at 1 µM
[4] = system: Tyrosine-protein kinase ABL1 (Homo sapiens), P00519 [H396P]; details: at 0.1 µM
[5] = system: Tyrosine-protein kinase ABL1 (Homo sapiens), P00519 [H396P]; details: at 1 µM
[6] = system: Tyrosine-protein kinase ABL1 (Homo sapiens), P00519 [M351T]; details: at 0.1 µM
[7] = system: Tyrosine-protein kinase ABL1 (Homo sapiens), P00519 [M351T]; details: at 1 µM
[8] = system: Tyrosine-protein kinase ABL1 (Homo sapiens), P00519 [Q252H]; details: at 0.1 µM
[9] = system: Tyrosine-protein kinase ABL1 (Homo sapiens), P00519 [Q252H]; details: at 1 µM
[10] = system: Tyrosine-protein kinase ABL1 (Homo sapiens), P00519 [T315I]; details: at 0.1 µM
[11] = system: Tyrosine-protein kinase ABL1 (Homo sapiens), P00519 [T315I]; details: at 1 µM
[12] = system: Tyrosine-protein kinase ABL1 (Homo sapiens), P00519 [Y253F]; details: at 0.1 µM
[13] = system: Tyrosine-protein kinase ABL1 (Homo sapiens), P00519 [Y253F]; details: at 1 µM
[14] = molecular target: Tyrosine-protein kinase ABL1 (Homo sapiens) (UniProt P00519); details: at 0.1 µM
[15] = molecular target: Tyrosine-protein kinase ABL1 (Homo sapiens) (UniProt P00519); details: at 1 µM
[16] = molecular target: ALK tyrosine kinase receptor (Homo sapiens) (UniProt Q9UM73); details: at 0.1 µM
ALK tyrosine kinase receptor (Homo sapiens), sequence (Q9UM73 19-1620 limits assumed): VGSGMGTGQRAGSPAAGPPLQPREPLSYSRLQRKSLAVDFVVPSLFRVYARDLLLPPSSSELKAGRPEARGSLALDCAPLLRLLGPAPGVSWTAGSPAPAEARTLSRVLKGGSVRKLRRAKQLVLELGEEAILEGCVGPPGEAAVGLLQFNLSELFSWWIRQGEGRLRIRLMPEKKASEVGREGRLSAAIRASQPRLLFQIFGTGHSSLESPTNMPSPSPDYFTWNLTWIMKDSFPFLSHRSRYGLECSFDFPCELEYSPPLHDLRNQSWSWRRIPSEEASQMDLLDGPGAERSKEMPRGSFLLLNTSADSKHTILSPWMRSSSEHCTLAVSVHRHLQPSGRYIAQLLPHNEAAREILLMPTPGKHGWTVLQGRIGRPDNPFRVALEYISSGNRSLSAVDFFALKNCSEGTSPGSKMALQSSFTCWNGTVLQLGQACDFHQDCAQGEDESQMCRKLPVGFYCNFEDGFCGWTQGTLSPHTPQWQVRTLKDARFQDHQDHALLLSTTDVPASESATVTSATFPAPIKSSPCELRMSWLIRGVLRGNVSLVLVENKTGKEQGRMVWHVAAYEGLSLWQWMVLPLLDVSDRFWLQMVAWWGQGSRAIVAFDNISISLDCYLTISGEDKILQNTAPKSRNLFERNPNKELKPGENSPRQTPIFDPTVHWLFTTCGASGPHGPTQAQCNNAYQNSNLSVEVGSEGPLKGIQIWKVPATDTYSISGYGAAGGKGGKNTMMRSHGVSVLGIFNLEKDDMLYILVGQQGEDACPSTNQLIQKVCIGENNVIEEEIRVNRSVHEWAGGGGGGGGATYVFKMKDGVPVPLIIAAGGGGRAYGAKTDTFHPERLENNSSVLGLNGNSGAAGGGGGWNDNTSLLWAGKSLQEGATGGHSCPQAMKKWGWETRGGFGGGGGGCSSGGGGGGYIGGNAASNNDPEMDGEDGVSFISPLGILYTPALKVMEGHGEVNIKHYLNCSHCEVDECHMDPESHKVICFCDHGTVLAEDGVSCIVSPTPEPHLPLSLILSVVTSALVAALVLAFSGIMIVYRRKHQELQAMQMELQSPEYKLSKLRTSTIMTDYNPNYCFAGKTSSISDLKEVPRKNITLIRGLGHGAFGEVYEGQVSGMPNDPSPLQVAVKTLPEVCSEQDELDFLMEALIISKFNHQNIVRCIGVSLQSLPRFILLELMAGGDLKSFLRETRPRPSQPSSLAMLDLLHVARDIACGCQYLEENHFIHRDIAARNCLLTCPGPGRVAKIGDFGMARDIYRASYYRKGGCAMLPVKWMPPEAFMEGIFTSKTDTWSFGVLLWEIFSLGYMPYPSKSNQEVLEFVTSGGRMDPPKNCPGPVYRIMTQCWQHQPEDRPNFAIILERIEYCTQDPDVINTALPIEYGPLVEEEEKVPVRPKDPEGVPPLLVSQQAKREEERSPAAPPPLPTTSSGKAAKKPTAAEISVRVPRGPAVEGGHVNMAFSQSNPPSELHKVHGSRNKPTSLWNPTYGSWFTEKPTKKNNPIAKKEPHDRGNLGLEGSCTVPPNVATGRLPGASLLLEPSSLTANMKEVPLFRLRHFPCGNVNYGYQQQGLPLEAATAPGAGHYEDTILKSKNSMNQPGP

[17] = molecular target: ALK tyrosine kinase receptor (Homo sapiens) (UniProt Q9UM73); details: at 1 µM
[18] = molecular target: Tyrosine-protein kinase ABL2 (Homo sapiens) (UniProt P42684); details: at 0.1 µM
Tyrosine-protein kinase ABL2 (Homo sapiens), sequence (P42684 whole entry): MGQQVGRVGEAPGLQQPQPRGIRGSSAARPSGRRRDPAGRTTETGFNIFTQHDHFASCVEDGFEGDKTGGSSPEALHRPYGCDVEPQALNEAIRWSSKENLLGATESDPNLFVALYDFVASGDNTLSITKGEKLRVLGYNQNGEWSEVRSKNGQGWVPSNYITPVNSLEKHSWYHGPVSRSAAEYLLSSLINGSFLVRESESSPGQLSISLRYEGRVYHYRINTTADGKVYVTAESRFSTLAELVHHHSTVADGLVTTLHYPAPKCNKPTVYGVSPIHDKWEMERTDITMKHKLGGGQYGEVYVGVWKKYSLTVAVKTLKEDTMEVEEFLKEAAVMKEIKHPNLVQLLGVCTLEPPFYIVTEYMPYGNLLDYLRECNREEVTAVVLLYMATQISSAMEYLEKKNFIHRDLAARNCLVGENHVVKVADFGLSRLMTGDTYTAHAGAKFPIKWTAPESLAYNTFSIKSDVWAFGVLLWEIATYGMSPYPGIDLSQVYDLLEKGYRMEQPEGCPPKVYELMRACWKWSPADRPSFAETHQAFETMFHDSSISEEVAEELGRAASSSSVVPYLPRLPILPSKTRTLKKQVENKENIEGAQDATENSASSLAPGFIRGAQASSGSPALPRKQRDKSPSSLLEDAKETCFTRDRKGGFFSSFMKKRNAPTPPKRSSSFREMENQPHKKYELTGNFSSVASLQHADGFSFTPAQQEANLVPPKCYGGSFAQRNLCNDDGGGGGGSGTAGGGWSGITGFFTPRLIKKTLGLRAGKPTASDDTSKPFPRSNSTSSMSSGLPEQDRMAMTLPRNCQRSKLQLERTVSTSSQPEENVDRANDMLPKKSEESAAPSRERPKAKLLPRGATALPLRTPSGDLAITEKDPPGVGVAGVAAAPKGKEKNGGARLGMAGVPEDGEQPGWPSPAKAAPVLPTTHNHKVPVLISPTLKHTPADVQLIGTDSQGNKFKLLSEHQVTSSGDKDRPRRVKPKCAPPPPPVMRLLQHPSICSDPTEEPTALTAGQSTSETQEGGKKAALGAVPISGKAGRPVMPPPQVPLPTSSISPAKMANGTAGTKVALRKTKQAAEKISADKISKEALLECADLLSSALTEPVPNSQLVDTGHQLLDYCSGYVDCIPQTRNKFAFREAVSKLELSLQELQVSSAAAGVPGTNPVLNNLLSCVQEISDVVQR

[19] = molecular target: Tyrosine-protein kinase ABL2 (Homo sapiens) (UniProt P42684); details: at 1 µM
[20] = molecular target: Tyrosine-protein kinase receptor UFO (Homo sapiens) (UniProt P30530); details: at 0.1 µM;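 note: values are mean percent inhibition of AXL from the GSK PKIS screen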
Tyrosine-protein kinase receptor UFO (Homo sapiens), sequence (P30530 whole entry): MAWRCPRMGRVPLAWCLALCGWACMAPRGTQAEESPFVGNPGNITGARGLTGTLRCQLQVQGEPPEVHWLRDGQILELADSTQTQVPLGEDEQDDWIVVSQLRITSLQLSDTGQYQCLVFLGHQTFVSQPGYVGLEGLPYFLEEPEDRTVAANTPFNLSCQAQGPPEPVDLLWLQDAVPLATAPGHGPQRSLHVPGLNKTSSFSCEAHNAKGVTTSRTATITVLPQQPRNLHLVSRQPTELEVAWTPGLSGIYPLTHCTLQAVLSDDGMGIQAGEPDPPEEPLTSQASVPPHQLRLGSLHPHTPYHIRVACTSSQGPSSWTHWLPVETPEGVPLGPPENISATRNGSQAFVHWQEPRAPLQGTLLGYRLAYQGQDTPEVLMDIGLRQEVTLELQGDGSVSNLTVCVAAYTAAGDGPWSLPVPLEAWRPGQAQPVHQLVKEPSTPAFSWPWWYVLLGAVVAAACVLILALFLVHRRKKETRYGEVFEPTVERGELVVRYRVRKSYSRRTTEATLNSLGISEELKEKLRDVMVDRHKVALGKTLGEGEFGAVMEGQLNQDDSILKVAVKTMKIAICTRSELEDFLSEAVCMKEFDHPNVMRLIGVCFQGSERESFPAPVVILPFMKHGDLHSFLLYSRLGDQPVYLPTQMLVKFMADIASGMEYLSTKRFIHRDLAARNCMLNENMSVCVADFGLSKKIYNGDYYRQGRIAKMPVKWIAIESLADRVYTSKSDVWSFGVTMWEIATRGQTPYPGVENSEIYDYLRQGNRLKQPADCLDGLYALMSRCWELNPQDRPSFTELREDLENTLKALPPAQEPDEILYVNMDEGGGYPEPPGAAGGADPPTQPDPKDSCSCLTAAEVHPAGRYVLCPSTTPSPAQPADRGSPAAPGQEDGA

Serine/threonine-protein kinase PAK 6 (Homo sapiens), sequence (Q9NQU5 whole entry, looked up): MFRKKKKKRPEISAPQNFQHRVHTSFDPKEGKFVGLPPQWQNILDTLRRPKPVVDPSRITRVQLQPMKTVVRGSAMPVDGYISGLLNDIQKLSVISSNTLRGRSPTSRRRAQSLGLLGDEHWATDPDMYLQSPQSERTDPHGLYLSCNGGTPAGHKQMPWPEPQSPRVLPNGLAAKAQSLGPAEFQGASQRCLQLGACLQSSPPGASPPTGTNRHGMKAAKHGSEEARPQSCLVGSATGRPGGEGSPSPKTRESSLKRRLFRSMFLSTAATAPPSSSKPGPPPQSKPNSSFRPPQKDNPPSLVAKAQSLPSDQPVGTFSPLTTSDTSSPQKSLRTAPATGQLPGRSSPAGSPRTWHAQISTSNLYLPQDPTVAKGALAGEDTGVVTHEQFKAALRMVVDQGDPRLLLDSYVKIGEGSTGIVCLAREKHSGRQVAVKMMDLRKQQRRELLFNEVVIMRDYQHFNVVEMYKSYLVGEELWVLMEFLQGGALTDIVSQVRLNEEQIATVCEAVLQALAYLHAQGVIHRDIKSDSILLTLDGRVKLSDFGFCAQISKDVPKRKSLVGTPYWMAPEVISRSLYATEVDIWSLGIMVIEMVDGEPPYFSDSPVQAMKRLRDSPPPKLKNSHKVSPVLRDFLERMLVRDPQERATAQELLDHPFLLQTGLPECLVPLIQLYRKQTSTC

Row | Compound | inhibition [1] [%] | inhibition [2] [%] | inhibition [3] [%] | inhibition [4] [%] | inhibition [5] [%] | inhibition [6] [%] | inhibition [7] [%] | inhibition [8] [%] | inhibition [9] [%] | inhibition [10] [%] | inhibition [11] [%] | inhibition [12] [%] | inhibition [13] [%] | inhibition [14] [%] | inhibition [15] [%] | inhibition [16] [%] | inhibition [17] [%] | inhibition [18] [%] | inhibition [19] [%] | inhibition [20] [%]
1 | CNC(=O)c1cccc(C#Cc2cncnc2Nc2ccc(OCc3cccc(F)c3)c(Cl)c2)c1 | 0.68 | 0.14 | 0.64 | 0.79 | 1.44 | 0.11 | 2.15 | 1.53 | 2.58 | 1.23 | 2.43 | 0.77 | 3.36 | 0.98 | 5.91 | 1.88 | 3.83 | 2.79 | 4.76 | -1.87
2 | COc1ccc(-c2cc3c(N)ncnc3o2)cc1 | -9.7 | 0.23 | 5.63 | -0.22 | 11 | 0.58 | 11.2 | -0.72 | 9.12 | 0.76 | 2.97 | -0.25 | 10.8 | 2.28 | 11.4 | -1.19 | 1.1 | 0.1 | 5.3 | 2.44
3 | CC(=O)NCc1cccc(C#Cc2cncnc2Nc2ccc(OCc3cccc(F)c3)c(Cl)c2)c1 | -2.72 | -0.06 | 1.65 | 2.49 | -0.68 | 1.1 | -0.38 | 2.02 | -0.7 | 2 | 1.56 | 1.3 | 2.58 | -0.31 | 2.82 | -0.48 | 0.2 | -0.67 | -0.87 | -0.21
4 | COc1ccc(-c2oc3ncnc(N)c3c2-c2ccc(NC(=O)Nc3cc(C(F)(F)F)ccc3F)cc2)cc1 | 11 | 3.15 | 22.9 | 10.3 | 58.2 | 34.6 | 76.4 | 33.6 | 76.2 | 21.9 | 64.3 | 9.77 | 54.4 | 7.54 | 52.3 | 2.32 | 8.5 | 13.6 | 68.1 | 21.3
5 | COc1ccc(-c2nn3ncccc3c2-c2ccnc(Nc3ccc4c(c3)OCCO4)n2)cc1 | -1.85 | -0.56 | 13.9 | 3.27 | 34.6 | 20.9 | 63.3 | 11.9 | 55 | 2.65 | 32.3 | 2.95 | 33.3 | 2.5 | 25.8 | 8.08 | 35.2 | 5.47 | 33.2 | 1.61
6 | CCc1nn2ncccc2c1-c1ccnc(NC2CC2)n1 | -4.39 | 0.71 | 4.01 | 3.05 | 6.43 | 1.9 | 4.54 | 2.92 | 7.3 | 0.33 | 1.06 | 1.02 | 4.43 | 5.52 | 6.81 | 1.99 | 5.07 | 2.35 | 5.86 | -2.55
7 | COC(=O)Nc1nc2ccc(S(=O)(=O)c3ccc(NC(=O)Nc4cc(C(F)(F)F)ccc4F)cc3)cc2[nH]1 | -4.19 | 1.6 | -0.55 | 2.6 | -0.47 | 0.84 | 3.17 | 2.16 | 4.69 | 2.49 | 1.15 | 0.34 | 1.69 | 3.92 | 9.87 | 2.66 | 3.54 | 5.17 | 6.34 | -5.56
8 | COc1ccc(-c2cc(-c3c[nH]nc3-c3ccccn3)ccn2)cc1 | -3.15 | 9.84 | 40.9 | 20.2 | 64.2 | 15.3 | 63.3 | 10.8 | 41 | 3.29 | 5.41 | 12.3 | 48.3 | 14.1 | 59.8 | 3.73 | 5.23 | 3.35 | 35.6 | -6.83
9 | COc1cccc(-n2ncc3c(N/N=C/c4ccc(F)cc4)ncnc32)c1 | 5.5 | 44.1 | 79.3 | 51.2 | 84.5 | 51.7 | 85.4 | 63.6 | 88.8 | 12.8 | 38.8 | 58.5 | 86.1 | 21.1 | 75.8 | 2.82 | 3.76 | 9.51 | 57.9 | -4.72
10 | NS(=O)(=O)c1ccc(Nc2ncc(-c3ccccc3)o2)cc1 | 8.68 | 4.6 | 17.8 | 8.3 | 39.3 | 3.46 | 40.1 | 4.58 | 28.1 | 3.72 | 17.9 | 5.61 | 26.6 | 5.37 | 37.9 | 1.53 | 6.29 | 4.93 | 42 | -5.59
11 | Nc1nc(-c2ccc(F)cc2)c(-c2ccc3ncccc3n2)s1 | -1.32 | 6.26 | 16.1 | 6.76 | 24.2 | 2.61 | 20.2 | 6.38 | 25.9 | 5.1 | 6.49 | 9.13 | 26.9 | 9.42 | 27.8 | 3.27 | 5.68 | 6.71 | 20.1 | -5.15
12 | O=C(O[C@H]1CN[C@H](C#Cc2cc3ncnc(Nc4ccc(Cc5ccccc5)cc4)c3s2)C1)N1CCOCC1 | -5.73 | -0.19 | -0.38 | -0.52 | 0.08 | -2.99 | -0.59 | -0.95 | 1.06 | 0.08 | 0.76 | -1.94 | 2.37 | -0.06 | 0.2 | 1.1 | 0.46 | -0.08 | -0.38 | -5.65
13 | COc1cc(Nc2nccc(Nc3ccc4c(C)n[nH]c4c3)n2)cc(OC)c1OC | -1.27 | 18.5 | 67.2 | 30.1 | 78.3 | 28.9 | 75.6 | 24.5 | 72.7 | 1.65 | 14.3 | 37.6 | 83.6 | 20.3 | 69.7 | 5.55 | 39.3 | 18.4 | 69.9 | 0.91
